From the supplement of paper PMC11417369
Whole data set: some 25,000 sequences, median “ln(normalized median fluorescence intensity)” near 6.7, cut for the highest 2% near 10. The sample holds the highest values, similar sequences and a random draw of the others, so the mix is not that of the screen.

Test system: PfHDP1 homeodomain (GST-tagged)
Assay: gcPBM binding intensity (ln(normalized median fluorescence intensity)); higher = stronger DNA binding
In short: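 Binding intensity is defined as the maximum Masliner-normalised natural-log median intensity across replicate spots for either probe orientation. It was measured on an Agilent 4 × 180k array of primer-extended double-stranded 36-bp intergenic genomic probes and negative controls, to which GST-tagged P. falciparum DNA-binding domains made in E. coli were applied for 1 h in 1× PBS with 1% milk, 0.2 mg/ml BSA, 0.5% salmon testes DNA and 0.03% Triton X-100. Detection was by Alexa488 anti-GST antibody and scanning at 488 nm.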

Sequence | gcPBM binding intensity (ln)
ATAGAACTATATTGCACACATAATATATATATATAT [CACACA_site3189] | 10.7
TTATCTCTACAAAGTGCACACACGTAAAAACATATA [CACACA_site3957] | 8.98
TATTTTATCATTTGCACACGCACACCGACATAAAAA [CACACA_site4348] | 10.6
AGCACATAAATAATTAAACACACATTGTTCTAGACA [CACACA_site8746] | 6.3
TAAAATATATTTTTCTGTACACAAAAATATATTAAA [XGTACX_site2813] | 6.24
TTTTTTTTTATGTGCACACAAAAGATGCTTATATTT [CACACA_site2348] | 11.2
TTTCTTCGAAATAGAACACTTGTGCAAAATAAGCAA [XGTACX_negctrl_site361] | 11.2
ATCATATTTATGTTGGTGCATTATGCATGGATTTTA [GTGCAC_site9795] | 10.8
GAAATTAAAAAATTTATGCACACTTTAAAAAAAAAA [CACACA_site3769] | 9.28
TTTCCGTATAATTTTGCACACGAATATAAATTTGAT [CACACA_site137] | 10.3
ATCTTATATATACGTTGTACTACAGGATATGTCATA [XGTACX_site5734] | 6.63
AAAATAATCTTATGCACACCAAAAATTTATATAATC [CACACA_site1235] | 10.6
TATGAATATTGCATGTGTACCTATTATCCTTTTAAA [XGTACX_site4311] | 6.95
TATATTTATGTATATGTGCACATAAATTTAAGAATG [GTGCAC_site9512] | 10.9
AAGGGTTGCCTGTGTAGTACATATATATATATATAT [XGTACX_site8555] | 9.24
AGCTAAAATATTTTTGCACACGATTTTTTTTTTTTT [CACACA_site1140] | 9.82
GAGAAATGGAGACACACACACATATTATATATATAT [CACACA_site1532] | 8.68
TATATAAATGGACACACACACACCTTATAATTATTA [CACACA_site6093] | 6.85
ACAAATAAGTTTTGTAGTACTGTGTATATATATATA [XGTACX_site6901] | 8.95
ATAAATATTGCGTGCACACACATAATATTTATATAT [CACACA_site7136] | 10.3
TTATGTTGTAAATGCACACATACATATACGCAGTTT [CACACA_site3015] | 9.92
TTATCACATTATTGCACACACATAAAGAAAAAAATA [CACACA_site2841] | 9.63

Sequence | gcPBM binding intensity (ln)
TATATATTCATAAAGTGTACATGTTTATATATATAT [XGTACX_site7585] | 8.53
TTTTTTATTTTATTTTTTTCTGCTTATCCACATTAG [XGTACX_negctrl_site108] | 6.48
TTATATGTATTTCTTTGTACACATTTTTATATATAT [XGTACX_site1462] | 7.16
ATTATTACTTTTTGAGTGCACATACACACAGACATA | 10
AATTTAATTTTTTCGTGTACTTATATAGGAGGTTTT [XGTACX_site8310] | 6.76
AAACGTGCGTATATGTGTACGCATATATATATATAT [XGTACX_site5252] | 9.26
AAAATATTTTAATGTTGTACATTAATATATTATATA [XGTACX_site2513] | 6.03
AAGAAAAAGAATAGACGGACAACTAATATAAAATAT [XGTACX_site7905] | 6.53
AAAAATATAATATAATGTACACAAAAAAAAAAATTC [XGTACX_site3657] | 6.63
TTATAATATATATAAAAGAAAAAAAATTATAATATA [CACACA_negctrl_site90] | 6.53
CCACGAGAATATATAGTGCATAATAATTTTTTTTTG | 8.82
AATAATAAAAAAAGTGCACACACATAATATATATAT [CACACA_site9100] | 8.79
AAAATATAATATAATGCACACATAAACAAAAAAAAA [CACACA_site8161] | 10.1
ATAAATCCCAAAACCTTGCAAGACAACGTTTGATCA [CACACA_negctrl_site1327] | 6.57
TTCTTAAGGAACGAACGTACAGAATAAAAAGTAAAA [XGTACX_site4294] | 6.61
TAGAAGTACATATATGCATGTTAATTTTAAAGGAGG [TGCATGCA_site538] | 6.9
AACTCATAGGAGTGTGCACACAAAAAATTAAAAAAA [CACACA_site8996] | 11
TTTTTAGTTAATTAAACACACAAAAAAAAAAATAAA [CACACA_site3930] | 6.4
GATGATTCAATTTATGCACACTAAAAATTAATTATA [CACACA_site4308] | 10.1
TATTCAGGTCCAATGGTGCAATATATTTTTGTAATA [GTGCAC_site9607] | 10.6
AATATTTATGGGTGCACACAAACATACATATATATA [CACACA_site3395] | 10
